Assay results from PubChem BioAssay (NCI).
Compounds without any hit were thinned out: in the full panel of roughly 83,000, 20% have a hit.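 Interpretation: 100, growth as untreated; towards 0, rising growth inhibition; 0, no net growth; 0 to -100, cell death. Compounds scoring below 10 were considered active.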 Unmarked numbers belong to inactive results. Calls of active or inactive are those of the source.

System: SN12C renal
Test: NCI-60 one-dose screen, 48 h (100 = growth as untreated, 0 = no growth, -100 = all killed)
Conditions: 10 µM unless noted
Protocol: Growth inhibition of the SN12C human tumor cell line is measured as a screen for anti-cancer activity. Cells are grown in 96 well plates and exposed to the test compound for 48 hours. Compounds are tested at a single concentration, which is 10^-5 M for most compounds. The reported endpoint is percent growth (GI% or GIPRCNT), where numbers from 0 - 100% represent growth inhibition, and numbers from -100% - 0 represent cell death. For example, a value of 40 represents 60% growth inhibition. A value of 0 means no net growth occurred over the course of the experiment. A value of -40 indicates 40% of cells at the beginning of the experiment died by the end of the experiment. A value of -100 means all cells are dead at the end of the experiment.
NCI-60 Human Tumor Cell Lines Screen was performed using the standard one-dose NCI protocol, which is described in more detail at https://dtp.cancer.gov/discovery_development/nci-60/default.htm.
Compounds with GIPRCNT values below 10 were considered active. Activity score was based on GIPRCNT using the following formula: […]
Score is 0 for GIPRCNT values of 100 or above, 50 for GIPRCNT values of 0, and 100 for GIPRCNT values of -100.

Structure (SMILES) | growth
COc1c(O)c2c3c(c1OC)-c1ccccc1CC3N(C)CC2 (stereo not given) | 99.9%
c1ccc(CCN2CCCCC2Cc2ccccc2)cc1 (stereo not given) | 99.2%
CCOC(=O)Nc1cc(Cl)c([N+](=O)[O-])c(NC(=O)OCC)n1 | 96.5%
COc1ccc(CN2CCN(Cc3ccccc3)CC2)c(O)c1 | 91.2%
CC[C@@H](C)/C=C(C)/C=C/C(=O)c1c(O)c(-c2ccc(O)cc2)cn(O)c1=O | 13.6%
O=S(=O)(c1ccc(Cl)cc1)C(Cl)(Cl)Cl | 58.3%
NC(=O)OCC(CO)(c1ccccc1)c1ccccc1 | 98.4%
CC(=O)[O][Hg][c]1nc2c(c(=O)n(C)c(=O)n2C)n1C | 104%
N#CC1c2ccccc2C=CN1C(=O)c1ccc(N(CCCl)CCCl)cc1 (stereo not given) | 75.5%
C[C@]12CC[C@H](OC3OC(O)C(O)C(O)C3O)C=C1CCC1C2CC[C@]2(C)[C@@H](c3ccc(=O)oc3)CC[C@]12O (stereo not given in full) | -37.7% (active)
O=c1[nH]c2cc(Cl)ccc2n1C1CCN(CCCC(c2ccc(F)cc2)c2ccc(F)cc2)CC1 | 20.1%
Oc1ccccc1OB(Oc1ccccc1O)N(CCCl)CCCl | 78.4%
COC(C)(C)CCC[C@H](C)C/C=C/C(C)=C/C(=O)OC(C)C | 92.5%
COC[CH2][Hg][C]#[C][Hg][CH2]COC | 96%
C/C(=N/OC(=O)N(C)C)c1cc(Cl)ccc1Cl | 103%
C[C@]12CCC(=O)CC1CC[C@@H]1C2CC[C@@]2(C)C1CC[C@@H]2OC(=O)CC[Se][Se]CCC(=O)O[C@H]1CCC2[C@@H]3CCC4CC(=O)CC[C@]4(C)C3CC[C@@]21C (stereo not given in full) | 103%
NC(=O)NC(=O)CI | 85%
Nc1c(Br)cc2c3c(cccc13)-c1ccccc1-2 | 90.4%
CC1(C)N=C(N)N=C(N)N1c1cccc(C(=O)Nc2cccc(S(=O)(=O)F)c2)c1 | 101%
COc1cc(C2CC(=O)Nc3nc(N)[se]c32)cc(OC)c1OC (stereo not given) | 64.6%

Structure (SMILES) | growth
C/C(=C\C(=O)O[C@H]1[C@@H]2[C@H](C)CC[C@H]2[C@]2(C)O[C@@]1(C1CCCCC1)C[C@H]2OC(=O)CO)c1ccccc1 | 7.85% (active)
CC(=O)Oc1ccc(Cl)cc1 | 94.6%
CC1(CF)NC(=O)NC1=O (stereo not given) | 94.3%
COC(=O)C1CC2c3ccccc3C1c1ccccc12 (stereo not given) | 97.7%
CCCCN(CCCC)CC(O)c1ccccc1 (stereo not given) | 111%
CC(CC(C#N)(c1ccccc1)c1ccccc1)N1CCOCC1 (stereo not given) | 93.5%
CC1(C)N=C(N)N=C(N)N1c1ccc(CCC(=O)Nc2cccc(S(=O)(=O)F)c2)cc1 | 46.5%
Oc1c(Br)cc(Br)cc1Br.[Cu+2] | 110%
NC(=O)C(Cl)Cl | 104%
Cc1ccccc1O | 105%
C[C@]12CC[C@@H]3C4=C(CC[C@H]3[C@@H]1CC[C@@H]2O)CC(=O)CC4 | 99.5%
CC(=O)O[C@H]1CCC2(C)C(=CCC3C2CCC2(C)/C(=N/OC(=O)c4ccc(N(CCCl)CCCl)cc4)CCC32)C1 (stereo not given in full) | 47.3%
CCCCOC(=O)c1ccccc1C(=O)O.CCCCOC(=O)c1ccccc1C(=O)O.[Cu+2] | 113%
[Br][Pb]([c]1ccccc1)([c]1ccccc1)[c]1ccccc1 | -83.7% (active)
ClCCN(CCCl)c1nc(Cl)c(C2CC(c3ccc(Cl)cc3)=NN2c2cc(Cl)cc(Cl)c2)s1 (stereo not given) | 92%
NS(=O)(=O)c1nc[nH]c1[N+](=O)[O-] | 102%
Oc1ccc(Br)cc1CN1CCN(Cc2ccc(Cl)cc2)CC1 | 89.6%
CN1CC2CCC(C1)C2=O | 99.8%
CCCCn1cc(C(=O)/C(C#N)=C/c2cc3ccccc3nc2Cl)c2cc(OC)ccc21 | 79.2%
N#[N+]c1cnc([O-])[nH]c1=O | 84.9%
